Reference: PubChem BioAssay AID1159580 (chemical genetic matrix, 2015)
Out of some 5,500 compounds screened, about 2,000 (36%) were called active. Not shown: some 18% with an inconclusive outcome. Cut-off read from the data, not from the text of the source: active = normalized growth mostly below about 0.91 (no sharp cut-off); inconclusive = no clear call, values can overlap the other calls; inactive = mostly above about 0.92. The list shows a part of the results.

Experiment: chemical genetic growth profiling, strain panel (AID 1159580);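 note: tested at 20 µM; growth read once vehicle control cultures reached saturation at 30 °C; 1 = growth at the plate median or of vehicle wells; lower values mean less growth of the strain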
Details: growth OD

Measured: normalized growth

CCOC(=O)C(Cc1ccc(O)cc1)NC(C)=O (configuration not stated)
inactive: S. cerevisiae deletion strains, locus YJR075W, strain HOC1, stronger effect = lower value 1.01 | S. cerevisiae deletion strains, locus YKL009W, strain mrt4, stronger effect = lower value 0.996 | S. cerevisiae deletion strains, locus YKL068W, stronger effect = lower value 1 | S. cerevisiae deletion strains, locus YKL085W, strain MDH1 (second series), stronger effect = lower value 1 | S. cerevisiae deletion strains, locus YKL085W, strain MDH1, stronger effect = lower value 1 | S. cerevisiae deletion strains, locus YKL160W, strain elf1, stronger effect = lower value 1.02 | S. cerevisiae deletion strains, locus YKL190W, strain CNB1, stronger effect = lower value 1.01 | S. cerevisiae deletion strains, locus YKR001C, strain vps1, stronger effect = lower value 0.995 | S. cerevisiae deletion strains, locus YKR026C, strain gcn3, stronger effect = lower value 1 | S. cerevisiae deletion strains, locus YKR091W, strain srl3, stronger effect = lower value 1 | S. cerevisiae deletion strains, locus YLL001W, strain dnm1, stronger effect = lower value 1.01 | S. cerevisiae deletion strains, locus YLL026W, stronger effect = lower value 0.997 | S. cerevisiae deletion strains, locus YLL041C, strain sdh2, stronger effect = lower value 1 | S. cerevisiae deletion strains, locus YLR027C, strain aat2, stronger effect = lower value 1 | S. cerevisiae deletion strains, locus YLR039C, strain RIC1, stronger effect = lower value 1.03 | S. cerevisiae deletion strains, locus YLR058C, strain SHM2, stronger effect = lower value 1.02 | S. cerevisiae deletion strains, locus YLR102C, strain apc9, stronger effect = lower value 1.01 | S. cerevisiae deletion strains, locus YLR113W, strain HOG1, stronger effect = lower value 1.01 | S. cerevisiae deletion strains, locus YLR221C, strain rsa3, stronger effect = lower value 0.987 | S. cerevisiae deletion strains, locus YLR258W, strain gsy2, stronger effect = lower value 1.01 | S. cerevisiae deletion strains, locus YLR262C, strain YPT6 (second series), stronger effect = lower value 0.968 | S. cerevisiae deletion strains, locus YLR262C, strain YPT6, stronger effect = lower value 1.01 | S. cerevisiae deletion strains, locus YLR268W, strain sec22, stronger effect = lower value 1.01 | S. cerevisiae deletion strains, locus YLR320W, strain mms22, stronger effect = lower value 0.994 | S. cerevisiae deletion strains, locus YLR330W, strain CHS5, stronger effect = lower value 1.01 | S. cerevisiae deletion strains, locus YLR342W, strain FKS1 (second series), stronger effect = lower value 1.07 | S. cerevisiae deletion strains, locus YLR342W, strain FKS1, stronger effect = lower value 1.01 | S. cerevisiae deletion strains, locus YLR357W, strain rsc2, stronger effect = lower value 1.01 | S. cerevisiae deletion strains, locus YLR370C, strain arc18, stronger effect = lower value 1 | S. cerevisiae deletion strains, locus YLR371W, strain rom2, stronger effect = lower value 1.02 | S. cerevisiae deletion strains, locus YLR384C, strain iki3, stronger effect = lower value 1 | S. cerevisiae deletion strains, locus YLR418C, strain cdc73, stronger effect = lower value 1 | S. cerevisiae deletion strains, locus YML016C, strain PPZ1, stronger effect = lower value 1.01 | S. cerevisiae deletion strains, locus YML032C, strain rad52, stronger effect = lower value 0.989 | S. cerevisiae deletion strains, locus YML120C, strain ndi1, stronger effect = lower value 1.01 | S. cerevisiae deletion strains, locus YML124C, strain tub3, stronger effect = lower value 0.999 | S. cerevisiae deletion strains, locus YMR058W, strain fet3, stronger effect = lower value 1.01 | S. cerevisiae deletion strains, locus YMR078C, strain ctf18, stronger effect = lower value 1.01 | S. cerevisiae deletion strains, locus YMR125W, strain sto1, stronger effect = lower value 0.995 | S. cerevisiae deletion strains, locus YMR129W, stronger effect = lower value 1.01 | S. cerevisiae deletion strains, locus YMR205C, strain PFK2, stronger effect = lower value 0.997 | S. cerevisiae deletion strains, locus YMR223W, strain ubp8, stronger effect = lower value 0.987 | S. cerevisiae deletion strains, locus YMR231W, strain pep5, stronger effect = lower value 1.01 | S. cerevisiae deletion strains, locus YMR263W, strain SAP30, stronger effect = lower value 1.01 | S. cerevisiae deletion strains, locus YMR307W, strain GAS1, stronger effect = lower value 1.06 | S. cerevisiae deletion strains, locus YNL067W, strain RPL9B, stronger effect = lower value 1.02 | S. cerevisiae deletion strains, locus YNL071W, strain lat1, stronger effect = lower value 1 | S. cerevisiae deletion strains, locus YNL128W, strain TEP1, stronger effect = lower value 1.02 | S. cerevisiae deletion strains, locus YNL153C, strain GIM3, stronger effect = lower value 1.01 | S. cerevisiae deletion strains, locus YNL183C, strain NPR1, stronger effect = lower value 0.879 | S. cerevisiae deletion strains, locus YNL209W, strain ssb2, stronger effect = lower value 0.996 | S. cerevisiae deletion strains, locus YNL233W, strain BNI4, stronger effect = lower value 1.01 | S. cerevisiae deletion strains, locus YNL248C, strain rpa49, stronger effect = lower value 0.999 | S. cerevisiae deletion strains, locus YNL250W, strain rad50, stronger effect = lower value 0.992 | S. cerevisiae deletion strains, locus YNL271C, strain bni1, stronger effect = lower value 0.993 | S. cerevisiae deletion strains, locus YNL298W, strain CLA4, stronger effect = lower value 1.01 | S. cerevisiae deletion strains, locus YNL307C, strain MCK1, stronger effect = lower value 1 | S. cerevisiae deletion strains, locus YNL322C, strain KRE1 (second series), stronger effect = lower value 1.05 | S. cerevisiae deletion strains, locus YNL322C, strain KRE1, stronger effect = lower value 1.01 | S. cerevisiae deletion strains, locus YNR049C, strain mso1, stronger effect = lower value 1.02 | S. cerevisiae deletion strains, locus YNR052C, strain pop2, stronger effect = lower value 0.993 | S. cerevisiae deletion strains, locus YOL006C, strain TOP1, stronger effect = lower value 1.06 | S. cerevisiae deletion strains, locus YOL012C, strain htz1 0.841 | S. cerevisiae deletion strains, locus YOL147C, strain pex11, stronger effect = lower value 0.997 | S. cerevisiae deletion strains, locus YOR001W, strain rrp6, stronger effect = lower value 0.949 | S. cerevisiae deletion strains, locus YOR061W, strain CKA2, stronger effect = lower value 1.02 | S. cerevisiae deletion strains, locus YOR069W, strain VPS5, stronger effect = lower value 1.01 | S. cerevisiae deletion strains, locus YOR070C, strain gyp1, stronger effect = lower value 1 | S. cerevisiae deletion strains, locus YOR080W, strain dia2, stronger effect = lower value 1.01 | S. cerevisiae deletion strains, locus YOR083W, strain WHI5, stronger effect = lower value 1.03 | S. cerevisiae deletion strains, locus YOR106W, strain vam3, stronger effect = lower value 1.04 | S. cerevisiae deletion strains, locus YOR136W, strain idh2, stronger effect = lower value 0.989 | S. cerevisiae deletion strains, locus YOR144C, strain elg1, stronger effect = lower value 1.01 | S. cerevisiae deletion strains, locus YOR184W, strain ser1, stronger effect = lower value 1.01 | S. cerevisiae deletion strains, locus YOR231W, strain MKK1, stronger effect = lower value 0.971 | S. cerevisiae deletion strains, locus YOR265W, strain rbl2, stronger effect = lower value 1 | S. cerevisiae deletion strains, locus YOR270C, strain vph1, stronger effect = lower value 1 | S. cerevisiae deletion strains, locus YOR290C, strain snf2, stronger effect = lower value 1.03 | S. cerevisiae deletion strains, locus YOR316C, strain cot1, stronger effect = lower value 1.02 | S. cerevisiae deletion strains, locus YPL051W, strain arl3, stronger effect = lower value 1.03 | S. cerevisiae deletion strains, locus YPL055C, strain LGE1, stronger effect = lower value 1.01 | S. cerevisiae deletion strains, locus YPL078C, strain atp4, stronger effect = lower value 1.02 | S. cerevisiae deletion strains, locus YPL106C, strain sse1, stronger effect = lower value 1.03 | S. cerevisiae deletion strains, locus YPL240C, strain hsp82, stronger effect = lower value 1 | S. cerevisiae deletion strains, locus YPL241C, strain CIN2, stronger effect = lower value 1.01 | S. cerevisiae deletion strains, locus YPL256C, strain CLN2, stronger effect = lower value 0.93 | S. cerevisiae deletion strains, locus YPR119W, strain clb2, stronger effect = lower value 1.01 | S. cerevisiae deletion strains, locus YPR141C, strain kar3, stronger effect = lower value 0.995 | S. cerevisiae deletion strains, locus YPR163C, strain tif3, stronger effect = lower value 1 | S. cerevisiae deletion strains, locus YPR167C, strain met16, stronger effect = lower value 1 | S. cerevisiae deletion strains, strain wtn01, stronger effect = lower value 1.01 | S. cerevisiae strains, strain wild type, stronger effect = lower value 1.01
